Calls of active or inactive are those of the source. The calls were made as follows: active = hit-call score of the fitted dose curve at least 0.9, where 1 is the maximum; inactive = score below 0.9.
What follows are compounds tested against Myc proto-oncogene protein (Homo sapiens) (UniProt P01106) (assay: ATG_Myc_CIS: Attagene CIS-FACTORIAL HepG2 Assay for human Myelocytomatosis (Myc) Proto-Oncogene Transcription Factor (AID 2282990)). Conditions: HepG2, Attagene cis-reporter transcription factor activity; actives raise or lower the signal.
Sequence of Myc proto-oncogene protein (Homo sapiens) (P01106 whole entry, looked up): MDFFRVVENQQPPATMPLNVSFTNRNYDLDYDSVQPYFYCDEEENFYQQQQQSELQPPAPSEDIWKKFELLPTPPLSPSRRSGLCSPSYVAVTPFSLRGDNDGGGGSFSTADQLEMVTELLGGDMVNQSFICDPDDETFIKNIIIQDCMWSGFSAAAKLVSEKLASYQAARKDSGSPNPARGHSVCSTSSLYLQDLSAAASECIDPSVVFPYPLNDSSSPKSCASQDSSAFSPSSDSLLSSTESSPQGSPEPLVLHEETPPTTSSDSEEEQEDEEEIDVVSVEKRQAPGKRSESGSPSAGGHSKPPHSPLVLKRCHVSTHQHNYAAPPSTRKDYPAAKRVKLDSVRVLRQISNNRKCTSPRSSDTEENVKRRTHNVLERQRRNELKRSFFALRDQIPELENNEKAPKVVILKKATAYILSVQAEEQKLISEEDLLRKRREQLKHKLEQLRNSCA
Procedure: ATG_CIS is a cell-based, multiplexed-readout assay that uses HepG2, a human liver cell line, with measurements taken at 24 hours after chemical dosing in a 24-well plate.ATG_Myc_CIS is one of 52 assay component(s) measured or calculated from the ATG_CIS assay. It is designed to make measurements of mRNA induction, a form of inducible reporter, as detected with fluorescence intensity signals by Reverse transcription polymerase chain reaction (RT-PCR) and Capillary electrophoresis technology.Data from the assay component ATG_Myc_CIS was analyzed into 1 assay endpoint. This assay endpoint, ATG_Myc_CIS, was analyzed with bidirectional fitting relative to DMSO as the negative control and baseline of activity. Using a type of inducible reporter, measures of mRNA for gain or loss-of-signal activity can be used to understand the reporter gene at the transcription factor-level as they relate to the gene MYC. Furthermore, this assay endpoint can be referred to as a primary readout, because this assay has produced multiple assay endpoints where this one serves a reporter gene function. To generalize the intended target to other relatable targets, this assay endpoint is annotated to the dna binding intended target family, where the subfamily is basic helix-loop-helix leucine zipper.
Human liver HepG2 cells are transiently transfected with multiple reporter transcription units (MRTUs) in 6-well plates using FuGene 6 reagent (Roche; 3 ml FuGene/1 mg DNA). The MRTU constructs are regulated by a cis-regulating element (promoter). […] A major difference between the CIS and TRANS system is that in CIS activities of endogenous TFs are measured, whereas the TRANS assay evaluates changes in activities of exogenous, chimeric NR-Gal4 proteins. […] At the end of 24 hour incubation, total RNA was isolated using TriZol reagent (Invitrogen). The isolated RNA is then reverse-transcribed using oligo(dT) primer and Mo-MLV reverse transcriptase (Invitrogen) with DNAse I (Ambion) treatment for 30 min. The one-tenth of the produced cDNA was amplified by PCR using Taq DNA polymerase (Invitrogen) and two reporter sequence-specific primers. The PCR products were fluorescently labeled by primer extension with 6-arboxyfluorescein (6-FAM) 5'-labeled reporter sequence-specific primer (2 min at 95 C, 20 s at 68 C and 10 min at 72 C) and these products were digested with 5U of HpaI (New England Biolabs) for 2h at 37 C. The fragments were purified using Qiaquick PCR columns (Qiagen), analyzed on an ABI 3130xL genetic analyzer (Applied Biosystems) with peak positions identified by using a set of X-rhodamine (ROX)-labeled MapMarker1000 molecular weight standards (BioVentures). The raw capillary electrophoresis data was processed using Attagraph software (Attagene).

SMILES | outcome | AC50
C=COC(=O)C(C)(C)CCCCCC | inactive | –
O=S(=O)(O)c1ccccc1 | inactive | –
C[C@]12CC[C@@H]3c4ccc(O)cc4CC[C@H]3[C@@H]1C[C@@H](O)[C@@H]2O | inactive | –
FC(F)(F)C(F)(F)C(F)(F)C(F)(F)I | inactive | –
Cc1cc(=O)oc2cc(O)ccc12 | inactive | –
CCC(=O)O | inactive | –
Nc1ccc(O)c(C(=O)O)c1 | inactive | –
Cc1ccccc1OCC(=O)O | inactive | –
O=C(O)c1cccc(C(=O)O)n1 | inactive | –
CC(C)(O)C(=O)c1ccccc1 | inactive | –
CCCCC(CC)C(=O)OCCOCCOCCOCCOC(=O)C(CC)CCCC (stereo not given) | inactive | –
O=C(CCCN1CCC(O)(c2ccc(Cl)cc2)CC1)c1ccc(F)cc1 | inactive | –
CCCCCCCCC(C)=O | inactive | –
Clc1ccc(Nc2nnc(Cc3ccncc3)c3ccccc23)cc1 | inactive | –
CN(C)c1ccc(C(=C2C=CC(=[N+](C)C)C=C2)c2ccccc2)cc1 | inactive | –
C=CC(=O)OCCC(F)(F)C(F)(F)C(F)(F)C(F)(F)C(F)(F)C(F)(F)C(F)(F)C(F)(F)F | inactive | –
Cc1cncc(C)c1 | inactive | –
Oc1ccc(Cc2ccccc2O)cc1 | inactive | –
Cc1ccc(S(=O)(=O)O)cc1 | inactive | –
CC=O | inactive | –

SMILES | outcome | AC50
C=CC(F)(F)C(F)(F)C(F)(F)C(F)(F)F | inactive | –
CCOC(=O)c1nc(C(Cl)(Cl)Cl)n(-c2ccc(Cl)cc2Cl)n1 | – | 24.5 µM (active)
CCC(=O)C=Cc1ccc(OC)cc1 | inactive | –
OCCN1CN(CCO)CN(CCO)C1 | inactive | –
CCC1CO1 (stereo not given) | inactive | –
CC(C)(c1ccc(Oc2ccc(N)cc2)cc1)c1ccc(Oc2ccc(N)cc2)cc1 | inactive | –
CCOC(OCC)C(=O)c1ccccc1 | inactive | –
CCOCCOCC | inactive | –
N=C(N)c1ccc(OCCCCCOc2ccc(C(=N)N)cc2)cc1 | inactive | –
CCCCCCCCCCCC | inactive | –
O=C(O)C(=O)O | inactive | –
CCCCc1ccc2ccccc2c1S(=O)(=O)O | inactive | –
O=C1NS(=O)(=O)c2ccccc21 | inactive | –
CC(C)(C)c1ccc(CCC=O)cc1 | inactive | –
Oc1c(Cl)ccc(Cl)c1Cl | inactive | –
CCCCc1oc2ccccc2c1C(=O)c1cc(I)c(OCCN(CC)CC)c(I)c1 | inactive | –
O=CC(F)(F)C(F)(F)C(F)(F)F | inactive | –
CCc1cccc(CC)c1NC(=O)C(=O)O | inactive | –
Cc1cc(Cc2cc(C)cc(C(C)(C)C)c2O)c(O)c(C(C)(C)C)c1 | – | 136 µM (active)
O=CC(F)(F)C(F)(F)C(F)(F)C(F)F | inactive | –

Reference: PubChem BioAssay (EPA / NIEHS)
